KinaseGlo FLuc = counter-screen: inhibitors of Kinase-Glo firefly luciferase; Kinase-Glo luciferase, ATP luminescence, 8 min; Potency, µM (titrated, usually from 38.3 µM), hits mostly inhibitors; 0.28% of 200,000 active; note: nearly all actives have a fitted effect of over 60% in size
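Recombinant Kinase-Glo luciferase, 10 uM ATP (linear range), luciferin; imidazole pH 7.2 / KCl / MgCl2 / Tween / BSA buffer; 8 min RT; luminescence.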
Rab9 promoter act = activators of Rab9 promoter; Huh7 Rab9 promoter-luciferase reporter, luminescence, 24 h; Potency, µM (top dose mostly 9.22 µM), hits mostly activators; 2.8% of 320,000 active; note: nearly all actives have a fitted effect of over 60% in size
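Quantitative HTS format; Huh7 Rab9-luciferase reporter cells (1500/well) receive compound 2 h post-plating, incubate 24 h at 37 °C, then get luciferase reagent for 10 min before luminescence reading.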
FLuc modulator = counter-screen for miR-21 project: firefly luciferase inhibitors or activators. purified FLuc, Km substrates, luminescence inhibition. Potency, µM (titrated, usually from 57.5 µM), hits mostly inhibitors. 6.9% of 360,000 active. AID 588342; note: nearly all actives have a fitted effect of over 55% in size
Target sequence (P08659 whole entry, looked up): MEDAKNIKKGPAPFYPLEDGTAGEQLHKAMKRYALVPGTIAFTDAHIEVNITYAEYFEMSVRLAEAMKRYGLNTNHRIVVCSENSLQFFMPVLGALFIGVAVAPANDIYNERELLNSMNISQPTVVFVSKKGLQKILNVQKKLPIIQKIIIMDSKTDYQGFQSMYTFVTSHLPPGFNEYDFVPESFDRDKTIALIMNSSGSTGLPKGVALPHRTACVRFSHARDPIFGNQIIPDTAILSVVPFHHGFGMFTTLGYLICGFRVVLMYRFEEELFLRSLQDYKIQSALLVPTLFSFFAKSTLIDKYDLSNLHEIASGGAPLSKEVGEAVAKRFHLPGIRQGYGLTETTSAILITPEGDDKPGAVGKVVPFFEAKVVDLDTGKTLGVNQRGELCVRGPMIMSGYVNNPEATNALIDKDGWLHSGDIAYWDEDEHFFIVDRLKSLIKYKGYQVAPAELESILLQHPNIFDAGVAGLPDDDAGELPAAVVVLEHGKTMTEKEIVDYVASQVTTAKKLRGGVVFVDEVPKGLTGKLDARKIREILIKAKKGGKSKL
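Purified P. pyralis luciferase, 10 nM final, with Km-level 10 uM D-luciferin and 10 uM ATP in 50 mM Tris acetate pH 7.5, 10 mM Mg acetate, 0.01% Tween-20, 0.05% BSA; 6-point qHTS titration about 60 µM downward; luminescence read.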
ELG1 genotoxic = genotoxicity induction in ELG1-luciferase HEK293T cells | HEK293T ELG1-luciferase reporter, luminescence, 16 h | Potency, µM (doses to about 46 µM), usual class: activators | 1.3% of 330,000 active; note: nearly all actives have a fitted effect of over 60% in size
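HEK293T cells expressing luciferase-tagged ELG1 were exposed to compound or DMSO vehicle for 16 hr at 37 °C and 5% CO2. Luciferase activity was then measured with ONE-Glo after 30 min at room temperature.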
SMN2 splice enh = SMN2 splice variant enhancement; Potency, µM (doses to about 46.1 µM), actives largely listed as activators; HEK293 SMN2-luciferase splicing reporter, luminescence, 30-36 h; 2.8% of 210,000 active; note: nearly all actives have a fitted effect of over 55% in size
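qHTS luciferase splicing reporter: luminescence rises when SMN2 exon 7 is included in transfected HEK293 cells. Compound exposure lasted 30-36 h at 37C, with 4.5 mM final sodium butyrate as control, followed by a ONE-Glo read.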
NPC1 promoter act = NPC1 promoter activation; Potency, µM (highest dose often 9.22 µM), actives largely listed as activators; 2.4% of 320,000 active; Huh7 NPC1 promoter luciferase reporter, 24 h; note: nearly all actives have a fitted effect of over 60% in size
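Stable NPC1-promoter luciferase Huh7 line; cpd (DMSO) 24 h, 37 °C, 5% CO2; Amplite luciferase reagent 10 min RT; luminescence readout. qHTS format.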
Hits are given with their value; [ ] = another dose, or the depositor's remark. Sampled rows, rich in hits. Any-hit rate of the full collection: about 7.5%. Calls come from the whole dose curve; as a rule, active = well fitted curve in the direction sought with a large enough effect; inconclusive = small, poorly fitted or top-dose-only effect, or another doubt; inactive = no such curve, though single readings can be large; an effect the other way counts as inactive or inconclusive.

Screening CCCCc1nc2cc(C(=O)N3CCC(O)CC3)ccc2o1 returned Rab9 promoter act 2µM, FLuc modulator 11µM, ELG1 genotoxic inconclusive and NPC1 promoter act 1.6µM.
For O=C(Nc1ccc(Br)cc1)c1ccc(N2C(=O)C3CCCCC3C2=O)cc1 (configuration not stated) the results were Rab9 promoter act inactive, FLuc modulator inactive, ELG1 genotoxic inactive and NPC1 promoter act inactive.
Screening Cc1c(Cl)cccc1NC(=O)NCc1cccnc1 returned Rab9 promoter act inactive, FLuc modulator inactive, ELG1 genotoxic inactive and NPC1 promoter act inactive.
For CCOc1ccc(NC(=O)C(=O)NCC(c2cccnc2)N2CCc3ccccc32)cc1 (configuration not stated) the results were FLuc modulator inactive.
`O=C(COC(=O)c1ccco1)Nc1nc2ccc([N+](=O)[O-])cc2s1` gave Rab9 promoter act inactive, FLuc modulator 19µM, ELG1 genotoxic inactive and NPC1 promoter act inactive.
For COc1ccccc1C(=O)NC(=S)N1CCc2ccccc21 the results were KinaseGlo FLuc inactive, Rab9 promoter act inactive, FLuc modulator inactive, ELG1 genotoxic inactive, SMN2 splice enh inactive and NPC1 promoter act inactive.
For CNC(=O)c1c(NC(=O)/C=C/c2ccccc2Cl)sc2c1CCC2 the results were FLuc modulator 9.53µM.
COc1ccc2nc(N3CCCC(C(=O)NCCc4ccc(OC)c(OC)c4)C3)sc2c1 (configuration not stated) was read as Rab9 promoter act 2.82µM, FLuc modulator 8.49µM, ELG1 genotoxic inactive and NPC1 promoter act 2.82µM.
For COC(=O)c1ccc(NC(=O)CSCC(=O)OCC(=O)c2ccc(Br)cc2)cc1 the results were KinaseGlo FLuc inactive, Rab9 promoter act inactive, FLuc modulator 12µM, ELG1 genotoxic inactive, SMN2 splice enh inactive and NPC1 promoter act inactive.
O=C(CSc1nnc(-c2ccco2)o1)c1ccc[nH]1 was read as KinaseGlo FLuc inactive, Rab9 promoter act 2.2µM, FLuc modulator inconclusive, ELG1 genotoxic inconclusive, SMN2 splice enh 18µM and NPC1 promoter act inconclusive.
CCOc1ccccc1OCCCOc1ccc(C)cc1Br was read as KinaseGlo FLuc inactive, Rab9 promoter act inactive, FLuc modulator 10.7µM, ELG1 genotoxic inactive, SMN2 splice enh inactive and NPC1 promoter act inactive.
CCCc1cc2c(n1CCc1ccc(Cl)cc1)C(C)C1CN(C(=O)c3ccccc3)C(C)(C(=O)OC)C21 (configuration not stated) was read as KinaseGlo FLuc inactive and SMN2 splice enh inactive.
For COc1ccc(N)c2c1C(=O)c1ccccc1C2=O the results were KinaseGlo FLuc inactive, Rab9 promoter act inconclusive, FLuc modulator 24µM, ELG1 genotoxic inconclusive, SMN2 splice enh inconclusive and NPC1 promoter act inactive.
`COc1cccc(CNC(=O)Cc2c(C)c3c(cc(C)c4c(C)c(C)oc43)oc2=O)c1` gave FLuc modulator inactive and SMN2 splice enh inactive.
`C/C(=N\Nc1ccc(C(=O)O)cc1)c1ccc(Br)cc1` gave Rab9 promoter act 0.0891µM, FLuc modulator 0.19µM, ELG1 genotoxic inconclusive and NPC1 promoter act inconclusive.
For Cc1cc2nc(-c3ccc(SCc4ccccc4C#N)nc3)[nH]c2cc1C the results were KinaseGlo FLuc inactive, Rab9 promoter act inconclusive, FLuc modulator 9.5µM, ELG1 genotoxic inconclusive, SMN2 splice enh 11µM and NPC1 promoter act inactive.
Clc1ccccc1CSc1nc(NCCc2ccccc2)c2ccccc2n1 was read as FLuc modulator inactive.
`CCOc1ccc(NC(=O)CCc2nnc3ccc(N4CCC5(CC4)OCCO5)nn23)cc1` gave Rab9 promoter act inactive, FLuc modulator inactive, ELG1 genotoxic inactive and NPC1 promoter act inactive.
Cc1ccc(NC(=O)CCc2c(C)nn(-c3ccc(N4CCCCC4)nn3)c2C)cc1F was read as Rab9 promoter act 4µM, FLuc modulator 3.4µM, ELG1 genotoxic inconclusive and NPC1 promoter act 2µM.
`CCOC(=O)N1CCN(C(=O)c2ccc3oc(CCCc4ccccc4)nc3c2)CC1` gave Rab9 promoter act 1.6µM, FLuc modulator 6µM, ELG1 genotoxic inconclusive and NPC1 promoter act 1.6µM.

Screening data from PubChem BioAssay.
